Consider 40 molecules from PubChem BioAssay (NCI).

SMILES strings stand for the structures. This is part of a sample that, as a whole, favours compounds with a hit. Of some 83,000 tested, about 20% had one in any assay.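 Activity criterion: percent growth below 10, measured after cells in 96-well plates were exposed to a single compound concentration for 48 hours.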 A number with no mark means an inactive call. Activity calls are given as the source filed them.

This experiment deals with HL-60(TB) leukemia. Nature of the experiment: NCI-60 one-dose screen, 48 h (100 = growth as untreated, 0 = no growth, -100 = all killed). The note with it: 10 µM unless noted.
On to `O/N=C/c1ccncc1`, for which the growth was 110%.
To `N[C@@H]1CCN(C(=O)c2cc3cc(Cl)c(F)c(F)c3[nH]2)C1` belongs 97.7%; to `COc1cccc(-c2ccc3c(c2)C2CCN(Cc4ccccc4)C3C2)c1` (stereo not given), 46.2%; to `CSc1nc2c(c(=O)n1C)CN(Cc1ccccc1)C(=O)CN2`, 84.9%.
For `O=C(CCl)N1CCN(C/C=C/c2ccccc2)CC1` the value was 102%; for `Oc1ccccc1/C=N/NC(=S)NC1CC2C=CC1C2` (stereo not given), 58.3%; for `CCOC(=O)C1C(=O)C(=O)N(C(C)C)C1C(=O)OCC` (stereo not given), 123%.
To `O=C1C=C(OCC=C(Cl)Cl)C(=O)c2ccccc21` belongs -1.08% (active).
As to `N#Cc1c(-c2ccccc2)nc(SCC(=O)N2CCN(c3ccccc3)CC2)[nH]c1=O`, the growth was 62.5%.
For `NC(=O)Nc1ccc2ncnc(Nc3cccc(O)c3)c2c1`, the growth was 105%.
For `CCOc1nc(-c2ccccc2)cc2c(O)c(C(=O)NC(C)C)[nH]c(=O)c12` the value was 168%; for `O=S(=O)(O)c1ccc(N=Nc2ccc(N=Nc3cccc4ccccc34)c(S(=O)(=O)O)c2)cc1`, 105%.
For `CN1C(=O)N(C)C2C1NC(=S)N2/N=C/C=C/c1ccccc1[N+](=O)[O-]` (stereo not given) the value was -34.9% (active); for `COc1cccc(-c2nn(-c3ccccc3)cc2-c2ccnc(NCCCNC(=O)c3cccc(C(F)(F)F)c3)c2)c1`, 7.43% (active).
On to `COc1ccc2c(c1)c(-c1nc(-c3c[nH]c4ncccc34)cs1)cn2CCNC(=O)OC(C)(C)C`, for which the growth was 69.2%.
Consider `OC(COc1ccccc1Cl)CN1CCN(c2cccc(Cl)c2)CC1` (stereo not given), for which the growth is 112%.
In the case of `COc1ccc(C(O)c2cc3c(N)c(C(=O)Nc4cccc(Cl)c4C)sc3nc2C)cc1` (stereo not given), the growth was -51% (active).
With `CCCCOc1nc2ccc(Cl)cc2cc1/C=C/C(=O)/C=C/c1ccc(Cl)cc1`, the growth was 61.2%.
For `Clc1ccc2c(c1)C(Br)c1cc(Cl)cc(Cl)c1-2` (stereo not given) the value was 81.3%; for `N#CC1C(C#N)C(C(=O)c2ccc(Br)cc2)N2c3ccccc3C=CC12` (stereo not given), 94.3%.
`CC(=O)N1N=C(c2ccc(C)cc2)CC1c1ccc(Oc2ccc(Br)cc2)cc1` (stereo not given): the growth was 94%.
To `CC1=NN(C(=O)c2nn(-c3ccc(Cl)cc3)cc2O)C(=O)C1` belongs 5.71% (active); to `COc1cc(/C=C\c2cc(OC)c(OC)c(OC)c2)cc(NS(=O)(=O)c2ccc(Cl)cc2)c1OC`, -31% (active).
For `S=c1[nH]cccc1-c1nnc2n1Nc1nc3ccccc3cc1CS2` the value was 105%; for `O=C1C(=O)c2c(nc3ccc(C(F)(F)F)cn23)-c2ccccc21`, -47% (active); for `O=c1[nH]cc(Nc2cc(Cl)c3nonc3c2[N+](=O)[O-])c(=O)[nH]1`, 75.8%.
To `O=C(NCCNc1nccc(-c2c(-c3cccc(O)c3)nc3sccn23)n1)Nc1cccc(C(F)(F)F)c1` belongs 36.4%.
For the molecule `CCOC(=O)Nc1nn[nH]n1`, the growth was 47.7%.
As to `CCc1cccc2c1S/C(=C/c1ccc(Cl)cc1)C2=O`, the growth is 93.5%.
For `c1ccc(CSc2nnc3c4c5c(sc4nc(-c4cccnc4)n23)CCCCCC5)cc1` the value was 4% (active); for `N/C(=N\O)c1ccncc1`, 102%.
For `O=C(CI)NCCNc1cccc2c(S(=O)(=O)O)cccc12` the value was 105%.
In the case of `CC1C(=O)c2ccccc2CC1C(=O)O` (stereo not given), the growth is 99.7%.
For `CC[n+]1c(/C=C/c2ccc(N3CCCC3)cc2)cccc1/C=C/c1ccc(N2CCCC2)cc1` the value was -20.8% (active).
To `OCc1cccc(F)c1` belongs 107%; to `CCCCN1CCN(c2ccc3nc(-c4ccc5nc(-c6ccc(C(F)(F)F)cc6)[nH]c5c4)[nH]c3c2)CC1`, -58.7% (active).
To `Oc1cc(Cl)ccc1Cc1ccc(Cl)cc1O` belongs 41.4%.
With `COC1/C=C\OC2(C)Oc3c(C)c(O)c4c(O)c(c(CN(C)CCO)c(O)c4c3C2=O)NC(=O)/C(C)=C\C=C/C(C)C(O)C(C)C(O)C(C)C(OC(C)=O)C1C` (stereo not given), the growth was 114%.
`CCN(CC)CCOc1nc2ccccc2c2c1-c1ccc(OC)cc1C2=O`: the growth was 9.1% (active).
For `CCc1ccc(Nc2ncnc3c2cnn3-c2cccc(Br)c2)cc1` the value was 114%.
